Measured values taken from PubChem BioAssay.
Active and inactive are the calls of the source.

How the values were obtained:
[1] = tested on: Plasmodium falciparum Sir2 (PF13_0152, Sir2A); assay: Plasmodium falciparum Sir2A binding compounds – biochemical, small-molecule microarray, 635 nm fluorescence, primary screen (AID 1098); conditions: fluorescence 635 nm, higher = more signal;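 note: score merges spot fluorescence intensity with its signal-to-noise ratio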
[2] = probe aDKK1 binding to arrayed compounds – biochemical, biotinylated probe, 635/667 nm fluorescence, primary screen (AID 1099); conditions: small-molecule microarray, higher = more signal;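 note: score merges 667nm spot fluorescence with signal to noise across triplicate slides; reference of the scale not given here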
[3] = probe aCHRDL2 binding to arrayed compounds – biochemical, biotinylated probe, 635/667 nm fluorescence, primary screen (AID 1100); conditions: small-molecule microarray, higher = more signal
[4] = change in splice reporter luminescence, either direction, cell-based, HEK293, spliceosome inhibition project, primary screen (AID 1101); conditions: HEK293 splicing luciferase reporter, 24 h, higher = more signal, called active from +8 up or from −8 down;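 note: HEK293 cells carrying a splicing-competent luciferase reporter gene; test concentration not given here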
[5] = biological target: Fibroblast growth factor 10 (Homo sapiens) (UniProt O15520); assay: compounds binding fibroblast growth factor 10 – biochemical, small-molecule microarray, 635 nm fluorescence, primary screen (AID 1102); conditions: FGF10 binding, fluorescence 635 nm, higher = more signal
[6] = tested on: glycogen synthase kinase-3 (GSK3A per assay name; protocol says GSK3B); assay: compounds binding glycogen synthase kinase-3 – biochemical, small-molecule microarray, 635 nm fluorescence, GSK3A, primary screen (AID 1103); conditions: fluorescence 635 nm, higher = more signal; note: the record names both GSK3A and GSK3B
[7] = biological target: Epidermal growth factor receptor (Homo sapiens) (UniProt P00533); assay: compounds binding epidermal growth factor receptor – biochemical, small-molecule microarray, 635 nm fluorescence, primary screen (AID 1104); conditions: EGFR binding, higher = more signal;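 note: score merges 667 nm emission intensity with spot signal to noise over triplicate slides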
[8] = biological target: Follistatin-related protein 3 (Homo sapiens) (UniProt O95633); assay: compounds binding follistatin-related protein 3 – biochemical, small-molecule microarray, 635 nm fluorescence, primary screen (AID 1105); conditions: FSTL3 binding, higher = more signal;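 note: score merges emission near 667 nm and signal to noise per printed spot across three slides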
[9] = biological target: Dickkopf-related protein 1 (Homo sapiens) (UniProt O94907); assay: small molecules binding DKK1 protein – biochemical, small-molecule microarray, 635 nm fluorescence scan, primary screen (AID 1106); conditions: higher = more signal;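 note: score merges emission near 667 nm with signal to noise over three replicate slides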
[10] = tested on: Inhibin beta A chain (activin A); assay: small molecules binding activin A – biochemical, small-molecule microarray, 635 nm fluorescence scan, primary screen (AID 1107); conditions: INHBA, higher = more signal;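 note: mouse activin A protein probed at 4.33 µg/mL on printed slides; score merges bound-protein fluorescence near 667 nm with spot signal-to-noise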

Chain of Follistatin-related protein 3 (Homo sapiens) (O95633 whole entry, looked up): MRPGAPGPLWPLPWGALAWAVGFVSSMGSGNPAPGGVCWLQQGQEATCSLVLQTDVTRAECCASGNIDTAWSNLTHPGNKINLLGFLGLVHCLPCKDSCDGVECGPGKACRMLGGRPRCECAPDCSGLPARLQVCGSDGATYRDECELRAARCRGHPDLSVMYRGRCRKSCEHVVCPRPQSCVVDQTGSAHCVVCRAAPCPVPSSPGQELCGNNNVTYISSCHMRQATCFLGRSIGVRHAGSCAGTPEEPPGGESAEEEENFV
Chain of Fibroblast growth factor 10 (Homo sapiens) (O15520 whole entry, looked up): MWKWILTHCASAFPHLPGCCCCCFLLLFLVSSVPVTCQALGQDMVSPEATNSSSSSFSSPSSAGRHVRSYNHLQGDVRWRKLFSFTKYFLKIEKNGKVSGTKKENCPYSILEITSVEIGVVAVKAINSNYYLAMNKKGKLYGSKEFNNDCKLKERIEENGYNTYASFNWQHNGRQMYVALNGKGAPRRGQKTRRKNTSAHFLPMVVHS
Chain of Epidermal growth factor receptor (Homo sapiens) (P00533 whole entry, looked up): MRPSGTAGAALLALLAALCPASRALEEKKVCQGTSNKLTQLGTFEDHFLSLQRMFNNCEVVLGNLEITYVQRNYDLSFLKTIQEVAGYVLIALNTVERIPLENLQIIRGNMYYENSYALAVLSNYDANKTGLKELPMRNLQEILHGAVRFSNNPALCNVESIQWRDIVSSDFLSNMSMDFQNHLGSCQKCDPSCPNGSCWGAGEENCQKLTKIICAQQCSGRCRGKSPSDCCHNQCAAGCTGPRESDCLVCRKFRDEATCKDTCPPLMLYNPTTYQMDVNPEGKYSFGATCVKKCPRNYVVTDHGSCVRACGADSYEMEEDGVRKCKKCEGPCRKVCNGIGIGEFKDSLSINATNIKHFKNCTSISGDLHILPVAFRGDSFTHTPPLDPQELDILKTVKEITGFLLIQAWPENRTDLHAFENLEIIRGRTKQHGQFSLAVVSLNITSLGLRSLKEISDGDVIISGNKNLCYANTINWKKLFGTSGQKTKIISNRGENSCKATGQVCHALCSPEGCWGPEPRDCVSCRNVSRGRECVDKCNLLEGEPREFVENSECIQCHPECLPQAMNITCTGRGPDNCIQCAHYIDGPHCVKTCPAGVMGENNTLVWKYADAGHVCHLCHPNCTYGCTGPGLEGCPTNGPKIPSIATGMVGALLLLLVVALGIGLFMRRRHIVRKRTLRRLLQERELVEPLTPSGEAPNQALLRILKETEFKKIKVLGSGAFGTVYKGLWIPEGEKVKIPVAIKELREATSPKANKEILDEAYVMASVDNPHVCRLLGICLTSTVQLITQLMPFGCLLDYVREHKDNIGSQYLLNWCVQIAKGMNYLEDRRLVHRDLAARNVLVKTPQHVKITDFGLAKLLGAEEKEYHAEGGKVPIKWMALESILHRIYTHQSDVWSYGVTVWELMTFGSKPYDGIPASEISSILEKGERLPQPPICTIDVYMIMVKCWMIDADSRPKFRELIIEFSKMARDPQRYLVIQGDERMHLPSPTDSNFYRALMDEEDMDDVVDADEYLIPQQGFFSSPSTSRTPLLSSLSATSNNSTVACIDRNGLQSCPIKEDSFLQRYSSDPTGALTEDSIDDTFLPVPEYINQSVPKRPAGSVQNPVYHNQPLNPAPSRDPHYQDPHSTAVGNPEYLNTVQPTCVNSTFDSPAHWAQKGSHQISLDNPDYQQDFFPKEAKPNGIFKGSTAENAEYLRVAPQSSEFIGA
Chain of Dickkopf-related protein 1 (Homo sapiens) (O94907 whole entry, looked up): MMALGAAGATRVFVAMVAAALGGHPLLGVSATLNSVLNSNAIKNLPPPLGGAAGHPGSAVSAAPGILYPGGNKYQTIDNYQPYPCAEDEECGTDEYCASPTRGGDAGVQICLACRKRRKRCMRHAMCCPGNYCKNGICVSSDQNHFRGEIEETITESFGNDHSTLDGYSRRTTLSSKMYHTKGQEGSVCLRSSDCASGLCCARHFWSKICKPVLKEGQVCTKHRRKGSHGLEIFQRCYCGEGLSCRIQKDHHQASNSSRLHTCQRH

Row | Compound | composite z-score [1] | composite z-score [2] | composite z-score [3] | z-score [4] | composite z-score [5] | composite z-score [6] | composite z-score [7] | composite z-score [8] | composite z-score [9] | composite z-score [10]
1 | O[C@@H](Cc1ccccc1)[C@@H](/C=C/c1ccccc1)NCc1ccccc1Br | -1.01 | 0.151 | 1.16 | 0.761 (inactive) | -1.98 | -1.45 | -1.37 | -2.06 | -1.42 | 0.52
2 | C=CCOC(=O)[C@H]1[C@@H]2C(=O)O[C@@H](c3ccccc3)[C@@H](c3ccccc3)N2[C@@H](c2ccc(OCCOC(=O)[C@@H]3C[C@@H]4C(=O)NCC(=O)N4[C@@H]3c3ccc(O)cc3)cc2)[C@]12C(=O)Nc1ccc(I)cc12 | 1.49 | -0.106 | 0.0065 | -0.0179 (inactive) | 1.2 | 1.3 | 1.14 | 1.34 | 0.873 | 0.141
3 | CN(C)CCCCNC(=O)[C@@H]1C[C@@H]2C(=O)N[C@@H](CCCCN)C(=O)N2[C@@H]1c1cccc(OCCO)c1 | 1.9 | 0.123 | 0.74 | -0.239 (inactive) | -0.383 | 0.0265 | -1.22 | -0.795 | -0.988 | 0.0049
4 | COCCOC(=O)N1C(=O)[C@@]2(c3cc(C#Cc4ccc(OC)cc4)ccc31)[C@H](c1ccc(OCCO)cc1)N1[C@H](c3ccccc3)[C@H](c3ccccc3)OC(=O)[C@H]1[C@@H]2C(=O)N1CCc2cc(OC)c(OC)cc2C1 | 1.41 | -0.126 | -0.227 | -0.355 (inactive) | 0.812 | 1.12 | 0.463 | 1.3 | 0.435 | 0.273
5 | O=C1O[C@H](c2ccccc2)[C@H](c2ccccc2)N2[C@H]1[C@@H](C(=O)Nc1nc3ccccc3s1)[C@]1(C(=O)Nc3ccc(C#CC4=CCCCC4)cc31)[C@H]2c1ccc(OCCO)cc1 | 0.956 | -0.004 | 0.54 | -0.718 (inactive) | 1 | 1.3 | 0.202 | 0.891 | 0.779 | 0.881
6 | O=C1O[C@@H](c2ccccc2)[C@@H](c2ccccc2)N2[C@@H](c3ccc(O)cc3)[C@]3(C(=O)Nc4ccccc43)[C@@H](C(=O)NC[C@H](O)c3ccccc3)[C@H]12 | 0.851 | -0.139 | 0.0547 | 0.576 (inactive) | 0.117 | -1.28 | 0.249 | 0.244 | 0.259 | -0.297
7 | COCCOC(=O)N1C(=O)[C@@]2(c3ccccc31)[C@H](c1ccc(O)cc1)N1[C@H](c3ccccc3)[C@H](c3ccccc3)OC(=O)[C@H]1[C@@H]2C(N)=O | 0.394 | -0.374 | 0.679 | 0.435 (inactive) | -0.422 | -1.11 | -0.608 | -0.821 | -1.17 | -0.249
8 | C#C[C@H]1Oc2ccccc2S(=O)(=O)N2CCC[C@@H]12 | 0.578 | -0.215 | -0.0688 | 0.724 (inactive) | -0.0502 | 0.0695 | 0.354 | 0.712 | 1.29 | 1.74
9 | Cc1cc(C)c(C(O)C2C=CC3C(=O)NC(=O)C3N2Nc2ccccn2)c(C)c1 (stereo not given) | -0.0405 | 0.118 | 0.862 | 1.43 (inactive) | 0.158 | 0.22 | -0.373 | 0.547 | -0.669 | 0.838
10 | COC(=O)[C@@]1(Cc2ccccc2)[C@H]2c3cc(C(=O)N(C)C)n(Cc4ccccc4)c3C[C@H]2CN1C(=O)c1ccccc1 | 1.05 | 0.855 | 0.816 | -1.03 (inactive) | 0.69 | -0.0617 | -0.262 | 0.383 | -0.61 | 0.735
11 | Cc1ccc(C(C)CC(O)C2C=CC3C(=O)NC(=O)C3N2Nc2ccccn2)o1 (stereo not given) | 1.22 | 0.182 | -0.0866 | 0.802 (inactive) | 0.228 | 0.309 | 0.401 | 0.506 | 0.906 | 1.25
12 | O=C(CS)NCCCCCNC(=O)[C@H]1C[C@H]2C(=O)N[C@@H](Cc3ccccc3)C(=O)N2[C@H]1c1cccc(OCCO)c1 | 1.4 | 0.185 | 0.373 | 0.101 (inactive) | 1.41 | 1.36 | 0.98 | 1.42 | 1.61 | 0.597
13 | C=CC[C@]1(C(=O)O)N=C(c2ccc(OCCCO)cc2)O[C@H]1c1ccccc1CN=[N+]=[N-] | 1.74 | 0.177 | 0.559 | -0.611 (inactive) | -0.222 | -0.341 | -0.0348 | 0.0521 | -0.128 | 1.35
14 | CC(C)N1C(=O)c2ccccc2[C@](C)(C(=O)NCCCN(C)C)[C@@H]1c1ccc(CO)cc1 | 0.928 | 0.466 | 0.665 | -0.297 (inactive) | -0.543 | 1.4 | -0.968 | -0.749 | -1.78 | 0.814
15 | CN1C(=O)C2C=CC(C(O)c3ccccc3)N(NC(=O)OC(C)(C)C)C2C1=O (stereo not given) | 0.782 | 0.153 | 0.455 | 1.54 (inactive) | 0.35 | 0.459 | -0.043 | -0.0889 | -0.237 | 0.375
16 | CC(C)[C@H]1COC(=O)N1C(=O)[C@H]1[C@@H](c2ccccc2)N(c2ccccc2)O[C@@H]1C | 0.22 | -0.139 | -0.273 | 0.145 (inactive) | 0.521 | 0.474 | 0.218 | 1.04 | 0.517 | 0.264
17 | COc1ccc(C(O)C2C=CC3C(=O)N(c4ccccc4)C(=O)C3N2Nc2ccccc2)c2ccccc12 (stereo not given) | 1 | 0.927 | 0.947 | 0.66 (inactive) | -0.0394 | 0.0564 | -0.413 | 0.165 | -0.611 | 1.19
18 | C=CCOC(=O)[C@H]1[C@@H]2C(=O)O[C@@H](c3ccccc3)[C@@H](c3ccccc3)N2[C@@H](c2ccc(OCCOC(=O)[C@H]3C[C@H]4C(=O)N[C@@H](CCCC[N+](C)(C)C)C(=O)N4[C@H]3c3ccc(O)cc3)cc2)[C@]12C(=O)Nc1ccccc12 | 1.63 | -0.194 | -0.135 | -1.08 (inactive) | 0.507 | -0.112 | -0.229 | 0.563 | 0.387 | -0.196
19 | COCCOC(=O)N1C(=O)[C@@]2(c3cc(C#CC4=CCCCC4)ccc31)[C@H](c1ccc(OCCO)cc1)N1[C@H](c3ccccc3)[C@H](c3ccccc3)OC(=O)[C@H]1[C@@H]2C(=O)Nc1nc2ccccc2s1 | 0.581 | 0.0643 | 0.153 | -0.831 (inactive) | 1.08 | 1.29 | 0.287 | 1.12 | 0.521 | 0.462
20 | COc1cc(NN2C(C(O)c3ccccc3)C=CC3C(=O)N(c4ccccc4)C(=O)C32)cc(OC)c1OC (stereo not given) | 1.53 | 0.256 | 0.862 | -0.412 (inactive) | 1.28 | 1.14 | 0.257 | 1.47 | 0.0142 | 0.706
21 | Cn1c2c(c3ccccc31)C(=O)C1NC2C=CC1(C)C(=O)OCc1ccccc1 (stereo not given) | 1.15 | 0.347 | 1.26 | 0.167 (inactive) | -0.667 | -0.788 | -1.57 | -1.58 | -2.53 | 0.674
22 | COCCOC(=O)N1C(=O)[C@@]2(c3cc(C#Cc4ccc(OC)cc4)ccc31)[C@H](C(N)=O)[C@H]1C(=O)O[C@H](c3ccccc3)[C@H](c3ccccc3)N1[C@@H]2c1ccc(O)cc1 | 0.356 | -0.76 | -0.318 | -0.298 (inactive) | -1.67 | -1.53 | -1.67 | -1.95 | -2.42 | -0.115
23 | CCCCC(=C=CC[C@H](O)c1ccccc1OCCO)C[C@H](O)c1cc(Cl)cc(Cl)c1O | 1.26 | 0.0947 | 0.0444 | 0.23 (inactive) | 0.345 | 0.24 | -0.619 | 0.179 | -0.429 | 0.796
24 | Cc1c(NC(=O)/C(C#N)=C/C=C/c2ccccc2)c(=O)n(-c2ccccc2)n1C | 0.504 | -0.0814 | -0.366 | 0.777 (inactive) | -0.0134 | 0.234 | 0.513 | 0.573 | 0.425 | 0.772
25 | CC(C)N1C(=O)c2ccccc2[C@](C)(C(=O)NC2CC2)[C@@H]1c1ccc(CO)cc1 | 0.173 | 0.0976 | 0.151 | -0.0713 (inactive) | 0.13 | 0.821 | -0.415 | 0.507 | 0.33 | 0.926
26 | CC(C)C(CO)N1C(=O)[C@@H]2[C@H]3C(=O)OCC=C[C@H]3OC23C=CCN(c2ccc4ccccc4c2)C(=O)[C@@H]13 (stereo not given in full) | 0.233 | -0.387 | 0.343 | 0.0617 (inactive) | -0.617 | -1.15 | -1.04 | -1.3 | -0.688 | -0.141
27 | Cc1ccc(S[C@]2(C(=O)NCCCN(C)C)CC(=O)N(Cc3ccccc3)[C@@H]2c2ccc(CO)cc2)cc1 | -1.43 | 0.938 | 1.15 | -0.522 (inactive) | -1.01 | -0.726 | -1.03 | -1.26 | -0.909 | 0.591
28 | O=C1C2C=CC(C(O)c3ccc(B(O)O)cc3)N(Nc3ccc([N+](=O)[O-])cc3)C2C(=O)N1c1ccccc1 (stereo not given) | 0.76 | 0.627 | 0.642 | 0.98 (inactive) | 1.11 | 1.19 | 0.415 | 0.998 | -0.0757 | 0.0102
29 | O=C1O[C@@H](c2ccccc2)[C@@H](c2ccccc2)N2[C@@H](c3ccccc3OCCO)[C@]3(C(=O)Nc4ccc(C#CC5(O)CCCCCC5)cc43)[C@@H](C(=O)NC[C@H](O)c3ccccc3)[C@H]12 | 1.06 | 1.64 | 0.204 | -0.525 (inactive) | 1.3 | 0.868 | 0.265 | 1.08 | 0.283 | 1
